Screens: PubChem BioAssay, Broad Institute
AF4-AF9 inh = MLL-AF4/AF9 protein interaction inhibition | inhibition, % at 10 µM | AlphaScreen, biotin-AF4 peptide binding to FLAG-AF9 | hit rate 0.47% among 350,000;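 active means every replicate reaching a set inhibition limit, whatever the replicate mean, cut at about 25% in these data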;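 further: 0% = plate neutral control median and 100% = total signal loss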
Target sequence (P42568 whole entry, looked up): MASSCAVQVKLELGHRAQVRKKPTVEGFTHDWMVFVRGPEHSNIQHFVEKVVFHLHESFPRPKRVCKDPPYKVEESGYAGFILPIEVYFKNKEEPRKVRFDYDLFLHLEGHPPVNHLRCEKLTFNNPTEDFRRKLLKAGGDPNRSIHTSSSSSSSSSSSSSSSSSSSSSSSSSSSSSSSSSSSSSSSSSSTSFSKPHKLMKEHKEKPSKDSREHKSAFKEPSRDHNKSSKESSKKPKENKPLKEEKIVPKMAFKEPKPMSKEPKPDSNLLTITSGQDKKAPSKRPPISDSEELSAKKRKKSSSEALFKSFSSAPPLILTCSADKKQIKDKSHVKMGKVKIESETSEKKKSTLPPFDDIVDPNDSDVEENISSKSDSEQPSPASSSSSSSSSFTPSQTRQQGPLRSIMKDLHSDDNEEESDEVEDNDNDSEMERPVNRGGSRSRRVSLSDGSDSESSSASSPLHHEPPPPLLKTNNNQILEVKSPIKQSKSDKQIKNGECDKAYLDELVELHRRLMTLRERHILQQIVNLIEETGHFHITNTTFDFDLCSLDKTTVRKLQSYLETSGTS
RAD54 inh = blocks human RAD54 Holliday junction branch migration. Q92698. FAM/BHQ fluorescence. inhibition, % at 10.4 µM. hit rate 0.14% among 360,000. AID 602329;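 active means mean normalized replicate activity at least 40 and at least half of replicates scoring 40 or more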;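 further: 0% = median of neutral control wells and 100% = median of positive control wells; inhibitors cause a drop in the FAM fluorescence signal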
RAD52 inh = blocks human RAD52 DNA annealing | P43351 | recombinant RAD52 DNA annealing, FRET fluorescence | inhibition, % at 18.7 µM | hit rate 0.46% among 360,000;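 active means every replicate showing at least 50% inhibition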
CASP6 VEID inh = caspase-6 (human) enzyme inhibition | P55212 | purified caspase-6, Z-VEID-R110 cleavage fluorescence | inhibition, % at 12.5 µM | hit rate 0.53% among 350,000 | AID 686996;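 active means mean inhibition across replicates at least about 35%, with every replicate also reaching that limit, limit read from the data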;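 further: 0% = median of neutral control wells and 100% = no fluorescence left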
N-glyco inh = N-linked glycosylation inhibition; hit rate 0.23% among 360,000; D54 ERlucT glycosylation luciferase reporter, 24 h; percent of 100 nM tunicamycin response; reporter increase, % at 12.5 µM;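 active means mean luciferase reporter signal, scaled so untreated is 0 and the glycosylation-blocking control 100, at or above a set limit in every replicate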;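 further: luciferase carries N-glycosylation sites so blocking glycosylation raises the light; 0% = median of neutral control wells and 100% = median of 100 nM tunicamycin wells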
* hit, by the source's call; i = inactive; x = not tested or not shown; ! = not active in a repeat. Hits are enriched below; roughly 1.2% of the tested compounds scored in any of these assays.

SMILES	AF4-AF9 inh	RAD54 inh	RAD52 inh	CASP6 VEID inh	N-glyco inh
O=C(O)/C=C/C(=O)Nc1ccc(C2(c3ccc(NC(=O)/C=C/C(=O)O)cc3)c3ccccc3-c3ccccc32)cc1	-1.4	-6.6	-30.1	46.7*	1.5
Cc1ccccc1-c1ccc(C2[C@@H]3CN(C(=O)Nc4cccc(F)c4)C[C@H]2N3)cc1 (some centres undefined)	4.1	x	72.2*!	2.4	x
COc1cc(O)c(C(CCN2CCCC2)c2ccc(N(C)C)cc2)c(OC)c1 (centres undefined)	39.0*	-2.8	-4.2	-3.5	-1.5
CC1=CCC(C(=O)O)C(C(=O)NC2CCCCC2)C1 (centres undefined)	-0.3	-2.6	2.9	40.9*	-1.7
COc1cc2c(cc1OC)C(=O)N1[C@H]3c4ccccc4OC[C@@H]3[C@H](c3ccccc3)[C@]1(C)C(=O)N2	x	-0.5	-14.5	x	41.1*
C(=C\c1nc(N2CCCC2)c2ccccc2n1)/c1ccccc1	x	x	x	x	5.1
COc1ccc(NC(=O)N(C)C[C@H]2Oc3ccc(NS(=O)(=O)c4ccc(OC)cc4)cc3C(=O)N([C@@H](C)CO)C[C@@H]2C)cc1	-0.9	-0.7	-14.9	-1.0	x
CO[C@@H]1CN(C)C(=O)c2cc(NC(=O)c3ccc(Oc4ccccc4)cc3)ccc2OC[C@H](C)NC[C@@H]1C	9.8	14.1	22.1	3.8	x
COc1ccc2ccc3cccc[n+]3c2c1	-1.8	50.5*	9.9	-1.3	3.1
Cc1noc(C)c1S(=O)(=O)N(C)C[C@H]1OCCCC[C@@H](C)Oc2ccc(NS(=O)(=O)c3ccc(F)cc3)cc2C(=O)N([C@H](C)CO)C[C@@H]1C	x	-7.0	x	x	x
CCN(CC)CCNc1cc(C)c(C#N)c2nc3ccccc3n12	-1.3	27.3	-84.3	0.2	7.3
O=C(COc1ccc2c(-c3ccccc3)cc(=O)oc2c1)NC(Cc1c[nH]c2ccccc12)C(=O)O (centres undefined)	-2.9	-0.6	-11.5	1.0	1.8
COc1ccc2c3c([nH]c2c1)[C@H](CO)N(CC1CC1)CC31CCN(Cc2ccccc2F)CC1	15.6	x	x	x	x
CO[C@H]1CN(C)C(=O)c2ccc(NC(=O)Nc3ccc(C(F)(F)F)cc3)cc2OC[C@@H](C)NC[C@H]1C	4.1	-2.6	31.3	-0.9	x
Cc1cccc(C2c3[nH]c4ccccc4c3CCN2Cc2cccn2-c2ncccn2)c1 (centres undefined)	31.0*	x	11.4	-1.2	-9.5
CN(C)CC(=O)N[C@H]1CC[C@@H](CC(=O)NCc2ccc(Cl)cc2)O[C@H]1CO	-11.7	-5.8	9.6	-2.6	x
CN1c2ccc(-c3cccc(F)c3)cc2[C@H]2[C@H](CCN2C(=O)c2ccc3c(c2)OCO3)[C@H]1CO	1.5	-0.3	-9.2	-0.4	x
C[C@@H]1CCCCO[C@H](CN(C)S(=O)(=O)c2ccccc2)[C@H](C)CN([C@@H](C)CO)C(=O)c2cc(NC(=O)Nc3ccc(C(F)(F)F)cc3)ccc2O1	0.8	0.6	-3.5	2.9	x
CCSc1nc2c(c(=O)[nH]1)C(c1cccnc1)C(C(=O)OC)=C(C)N2 (centres undefined)	x	-3.2	x	x	0.1
O=C(CCN1C(=O)/C(=C\c2ccco2)SC1=S)Nc1ccc(C(=O)O)c(O)c1	8.8	-46.2	-238.7	73.0*	-0.6
CCOC(=O)C1=C(COC(=O)/C=C/c2ccco2)NC(=O)NC1C (centres undefined)	-3.0	-14.2	-13.3	61.1*	1.5
CN(C)CCCN1c2ccccc2Sc2ccc(C(F)(F)F)cc21	21.0	18.2	48.2	x	2.5
O=C(NC[C@@H]1CC[C@@H]2[C@@H](CN2C(=O)NC2CCCC2)O1)c1ccc2c(c1)OCO2	11.9	x	111.9*	16.7	x
O=C(C[C@H]1CC[C@@H]2[C@H](COC[C@H](O)CN2S(=O)(=O)c2ccc(F)cc2)O1)NCC1CCCCC1	28.2*	3.6	59.2*	-10.5	x
O=C(C[C@@H]1CC[C@H]2[C@@H](COC[C@@H](O)CN2S(=O)(=O)c2ccc(Cl)cc2)O1)NCC1CCCCC1	33.6*	-4.0	42.0	-1.2	x
SMILES	AF4-AF9 inh	RAD54 inh	RAD52 inh	CASP6 VEID inh	N-glyco inh
COc1ccc(Nc2ccc(Cl)nn2)cc1	43.1*	-7.9	-8.2	-2.2	0.7
COc1cccc(NC(=O)Nc2ccc3c(c2)C(=O)N(C)C[C@@H](OC)[C@H](C)CN(CC2CC2)[C@@H](C)CO3)c1	7.4	2.5	64.4*	0.6	x
O=C(COc1ccc2c(-c3ccccc3)cc(=O)oc2c1)N[C@@H](Cc1c[nH]c2ccc(O)cc12)C(=O)O	-3.5	-12.7	-13.4	6.7	50.1*
COc1ccc(NC(=O)N(C)C[C@@H]2OCc3ccccc3-c3ccccc3C(=O)N([C@H](C)CO)C[C@H]2C)cc1	0.9	-1.7	9.2	-15.3	x
O=C(OC1CCOC1=O)c1ccc(Cl)c(S(=O)(=O)N2CCOCC2)c1 (centres undefined)	-3.4	-8.8	3.2	40.4*	2.3
CCc1nnc(NC(=O)CSc2ccc(-c3ccco3)nn2)s1	-1.7	x	-9.3	2.7	1.6
CCC(=O)c1ccc(OCC(=O)OCC(=O)c2cc(C)n(C)c2C)cc1	0.0	7.8	-6.0	35.7*	0.2
COCCNC(=O)C[C@@H]1CC[C@H](NC(=O)NC2CCCC2)[C@H](CO)O1	-0.8	8.7	1.2	6.5	x
O=C(c1cccc(F)c1)N1CC[C@@H]2[C@@H](CO)Nc3ccc(-c4ccccc4)cc3[C@@H]21	31.4*	x	-14.9	-1.5	x
C[C@@H]1CN([C@H](C)CO)S(=O)(=O)c2ccc(/C=C/c3ccccc3)cc2O[C@H]1CN(C)C(=O)NC1CCCC1	7.8	2.5	-6.4	-1.4	x
O=C(O)c1cc(O)c2c(c1)[C@H]([C@H]1c3cc(C(=O)O)cc(O)c3C(=O)c3c(O[C@@H]4O[C@H](CO)[C@@H](O)[C@H](O)[C@H]4O)cccc31)c1cccc(OC3O[C@H](CO)[C@@H](O)[C@H](O)[C@H]3O)c1C2=O (some centres undefined)	4.3	2.4	-17.8	82.8*	-2.7
COc1cc(/C=C2/C(=O)NN(c3ccc(Cl)cc3)C2=O)cc(Br)c1O	1.4	-0.1	-10.4	80.9*	0.8
COc1cc(/C=C2\SC(=O)NC2=O)ccc1Oc1ccc([N+](=O)[O-])cc1[N+](=O)[O-]	2.0	x	-11.0	38.8*	0.4
COc1ccc(CNC(=O)C2CCN(S(=O)(=O)c3ccc4nc5c(c(C(=O)O)c4c3)CCCC5)CC2)cc1	-3.9	-19.9	-34.4	54.0*	1.9
CO[C@H]1CN(C)C(=O)c2cc(NC(=O)c3ccccc3)ccc2OC[C@H](C)N(C)C[C@@H]1C	-2.4	-1.1	27.2	0.4	x
CN1/C(=C\C=N\O)C(C)(C)c2ccccc21	1.8	-1.8	-61.0	2.0	3.6
CN(Cc1cn(-c2ccccc2)nc1-c1ccc2c(c1)OCO2)Cc1nccn1C	33.5*	-9.4	-8.9	-9.2	-3.9
CC#CC#Cc1cccc(=O)o1	-1.4	0.0	-4.8	53.1*	36.4*
Cc1c(F)cccc1NC(=O)CCCCCC1NC(=O)NC1C (centres undefined)	89.7*	3.2	-7.8	-4.8	3.0
COc1cc(CNc2ncc(-c3ccc(Br)cc3)n2C)cc(OC)c1O	25.3*	10.5	-6.2	0.7	-0.1
C[C@H]1CN([C@@H](C)CO)S(=O)(=O)c2ccc(-c3cncnc3)cc2O[C@@H]1CN(C)C(=O)CN(C)C	-1.7	6.1	-5.2	-0.7	x
O=C(O)CN1C(=O)/C(=C/c2ccc(SCc3ccccc3)o2)SC1=S	-2.1	x	i	51.6*	3.8
